Screening data as filed in PubChem BioAssay.
In the library only some 3.2% were active in any assay of this set; here they are far more common.
MsrA inhibitor – inhibits bovine methionine sulfoxide reductase A; purified bovine MsrA, absorbance read-out; inhibition, % at 15.5 µM; hit rate 0.75% among 360,000; AID 651718; in the data active = inhibition above about 4.5%
NadD inh – inhibitors of Staphylococcus aureus NadD; purified NadD enzyme, colorimetric absorbance read-out; inhibition, % at 20 µM; hit rate 0.78% among 360,000; AID 602399; in the data active = inhibition above about 26%
DAGLB inh – blocks human DAGLB lipase activity | inhibition, % at 5.17 µM | Q8NCG7 | HEK293T DAGLB membrane lysate, EnzChek fluorogenic substrate | AID 504411 | hit rate 0.059% among 340,000; in the data active = inhibition above about 34%
Target sequence (Q8NCG7 whole entry, looked up): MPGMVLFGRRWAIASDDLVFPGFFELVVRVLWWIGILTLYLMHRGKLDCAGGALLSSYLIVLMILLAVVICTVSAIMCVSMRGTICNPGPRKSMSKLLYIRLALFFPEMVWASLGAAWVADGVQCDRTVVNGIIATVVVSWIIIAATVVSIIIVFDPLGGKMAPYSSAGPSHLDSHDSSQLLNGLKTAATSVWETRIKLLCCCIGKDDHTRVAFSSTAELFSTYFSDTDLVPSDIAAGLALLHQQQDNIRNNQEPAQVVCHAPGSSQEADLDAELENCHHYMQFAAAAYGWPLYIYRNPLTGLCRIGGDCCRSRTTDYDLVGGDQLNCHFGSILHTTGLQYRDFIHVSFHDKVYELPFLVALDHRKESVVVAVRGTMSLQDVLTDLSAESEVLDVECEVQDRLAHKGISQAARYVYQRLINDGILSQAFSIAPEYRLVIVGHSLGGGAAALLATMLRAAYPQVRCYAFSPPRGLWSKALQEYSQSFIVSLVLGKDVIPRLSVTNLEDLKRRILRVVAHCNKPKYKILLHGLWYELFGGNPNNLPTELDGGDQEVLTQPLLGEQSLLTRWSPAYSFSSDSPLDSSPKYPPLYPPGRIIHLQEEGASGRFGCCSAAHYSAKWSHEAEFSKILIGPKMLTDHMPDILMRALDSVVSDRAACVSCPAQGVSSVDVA
bovine MsrA act – activators of bovine methionine sulfoxide reductase A; purified bovine MsrA, absorbance read-out; activation, % at 10.6 µM; hit rate 0.3% among 360,000; in the data active = activation above about 7.5%
DSG3 Ab inh – human desmoglein-3 autoantibody binding inhibition; P32926; DSG3-coupled beads, scFv-anti-DSG3-GFP binding, flow cytometry; stronger effect = lower value; binding (percent of control), % at 10 µM; hit rate 0.48% among 310,000; AID 588358;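 active = binding more than 3 SD below its plate's average and above zero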;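 note: hits lower antibody fragment binding to DSG3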
rCAG RNA binder – molecules binding r(CAG) RNA repeats. inhibition, % at 3 µM. hit rate 1.3% among 370,000. r(CAG) RNA repeat, TO-PRO-1 dye displacement fluorescence;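 active = inhibition above the plate cutoff, the mean of all test compounds on that plate plus 3 SD, cut at about 35% in these data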;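 note: higher means more dye released from RNA so lower well fluorescence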
rCAG binder conf – r(CAG) RNA repeat binding, confirmation; TO-PRO-1 dye displacement fluorescence; AID 652065; shares compounds with rCAG RNA binder; hit rate 70% among 4,300; inhibition, % at 3 µM;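 active = inhibition above a per-plate cutoff, the mean inhibition of sample wells plus 3 SD, cut at about 35% in these data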;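 note: loss of TO-PRO-1 fluorescence as compound displaces dye from 1x1 AA loop RNA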
DNA CAG counter – disrupts DNA CAG TO-PRO-1 complex, flagging rCAG hits | shares compounds with rCAG RNA binder | d(CAG) DNA oligo TO-PRO-1 dye displacement, fluorescence | inhibition, % at 3 µM | hit rate 94% among 4,300;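 active = inhibition above its plate's cutoff, the mean test-well inhibition plus 3 SD, cut at about 4.8% in these data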;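 note: hits displace the dye from DNA and so lower well fluorescence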
DNA CAG DR – counter-screen for rCAG binders: inhibitors of DNA CAG TO-PRO-1 complex | shares compounds with rCAG RNA binder | hit rate 20% among 250 | IC50, µM | DNA CAG/GTC duplex TO-PRO-1 dye displacement fluorescence; in the data active = IC50 below about 10 µM
Of the large screens only hits and unclear results are named; the others gave an inactive call (follow-up assays come after a bar, where shown).

Cc1ccc(C)c(N=Nc2ccc(O)c3ncccc23)c1	none
O=C(Nc1cc(S(=O)(=O)N2CCCCC2)ccc1Cl)c1ccccc1NS(=O)(=O)c1ccc(F)cc1	rCAG RNA binder 88.7 | rCAG binder conf 89.3 | DNA CAG counter 64.8
Cc1cccc(C)c1Cn1c(C)c(C(=O)NCc2ccc([N+](=O)[O-])cc2)sc1=O	none (no result: DAGLB inh, DSG3 Ab inh)
COc1ccc(S(=O)(=O)Nc2cc3c(C(C)=O)c(C)oc3c3ccccc23)cc1	none
CCC(=O)NC(NC(=S)Nc1ccc(S(N)(=O)=O)cc1)C(Cl)(Cl)Cl (stereo unspecified)	rCAG RNA binder 53 | rCAG binder conf inactive | DNA CAG counter inactive
Cc1cc(C)cc(N(CC(=O)Nc2ccc(C(F)(F)F)cc2)S(=O)(=O)c2c(C)[nH]c(=O)[nH]c2=O)c1	rCAG RNA binder 49 | rCAG binder conf 52 | DNA CAG counter 16
CC(C)CSc1ncccc1-c1nc2ccccc2[nH]1	none (no result: MsrA inhibitor, NadD inh, DAGLB inh, bovine MsrA act, DSG3 Ab inh)
Fc1ccc(-c2nc3c(Cl)cc(C(F)(F)F)cn3c2Cc2cccc(Cl)c2)cc1	rCAG RNA binder 38 (no result: DAGLB inh, DSG3 Ab inh) | rCAG binder conf inactive | DNA CAG counter 4.6
COc1ccc(-n2c(SCC(=O)N3CCCCC3C)nnc2-c2ccncc2)cc1 (stereo unspecified)	none (no result: MsrA inhibitor, NadD inh, DAGLB inh, bovine MsrA act, DSG3 Ab inh)
O=C1NC(Cc2ccc(O)cc2)c2nc3cc(F)ccc3c(=O)n2-c2cc3ccccc3cc21 (stereo unspecified)	none (no result: DSG3 Ab inh)
Cc1ccc(S(=O)(=O)NC(CC(=O)n2nc(C)cc2C)c2ccccc2)cc1 (stereo unspecified)	none (no result: DSG3 Ab inh)
N=C1/C(=C\c2ccc(OC(=O)c3ccccc3Cl)cc2)C(=O)N=C2SC(N3CCOCC3)=NN12	NadD inh 48, rCAG RNA binder 37 | rCAG binder conf 63 | DNA CAG counter 27
Oc1ccc(/C=N/Nc2ccc(C(F)(F)F)cn2)c(O)c1	none
Cc1ccsc1/C=N\Nc1cn[nH]c(=O)c1Cl	none
Cc1ccc(Nc2cc(C)nc(-c3ccccc3O)n2)cc1	none
Cc1cc(Nc2ccc(Br)cc2)nc(-c2ccccc2O)n1	rCAG RNA binder 38.0 | rCAG binder conf inactive | DNA CAG counter inactive
CC(=C\c1ccccc1)/C=C1/SC(=S)N(C(C(=O)O)C(C)C)C1=O (stereo unspecified)	rCAG RNA binder 69 | rCAG binder conf 63 | DNA CAG counter 25
C[C@H]1CCCC(=O)N[C@@H](c2ccccc2)[C@@H](C)CCCC(=O)N[C@H]1c1ccccc1	none (no result: MsrA inhibitor, NadD inh, DAGLB inh, bovine MsrA act, DSG3 Ab inh)
CCC(C)[C@H](NC(=O)Nc1ccc(C)cc1C)C(=O)O (stereo partly specified)	rCAG RNA binder 64 | rCAG binder conf inactive | DNA CAG counter inactive
Cc1ccc(C(=O)NC2CCCCN(Cc3cccc(Cl)c3)C2=O)c(C)c1 (stereo unspecified)	none (no result: MsrA inhibitor, NadD inh, DAGLB inh, bovine MsrA act, DSG3 Ab inh)
Cc1c[nH]c2cccc(-c3ccc(Cl)cc3Cl)c12	none (no result: MsrA inhibitor, NadD inh, DAGLB inh, bovine MsrA act, DSG3 Ab inh)
O=C(Nc1ccc(S(=O)(=O)N2CCCc3ccccc32)cc1)C1CCCO1 (stereo unspecified)	none (no result: MsrA inhibitor, rCAG RNA binder)
O=C(Nc1ccc2nc(-c3cccs3)[nH]c2c1)c1cccs1	none
CC(C)Cc1nnc(NC(=O)CCC(=O)NC2CCCc3ccccc32)s1 (stereo unspecified)	none
Cc1ccc(S(=O)(=O)N2[C@@H](c3ccc(Cl)c(Cl)c3)C(C(=O)O)=C[C@H]2CC2CCCC2)cc1	rCAG RNA binder 87 | rCAG binder conf 86 | DNA CAG counter 57
Cc1ccc(NC(=O)Cn2c(=O)oc3cc(S(=O)(=O)N4CCC(C)CC4)ccc32)cc1C	rCAG RNA binder 46.0 | rCAG binder conf 36.0 | DNA CAG counter 14.9
O=C(O)CCC(=O)N1CCc2cc(S(=O)(=O)N(CCc3ccccc3)Cc3ccccc3)ccc21	rCAG RNA binder 62.8 | rCAG binder conf 69.5 | DNA CAG counter 30.4 | DNA CAG DR inactive
Cc1noc(NS(=O)(=O)c2ccc(NC(=O)Nc3ccc(Cl)c(Cl)c3)cc2)c1C	rCAG RNA binder 91 | rCAG binder conf 83 | DNA CAG counter 53
NNC(=O)c1cc2ccccc2cc1NS(=O)(=O)c1ccccc1	rCAG RNA binder 53.9 | rCAG binder conf inactive | DNA CAG counter 5.0
O=C(/C=C/c1ccccc1)NC(=S)Nc1ccccc1	none
O=C(Nc1ccc(O)cc1)c1cccc(Oc2ccc([N+](=O)[O-])cc2)c1	none
Cc1ccc(-c2nc(-c3ccc(Cl)cc3)sc2CC(=O)O)c(C)c1	rCAG RNA binder 44.9 | rCAG binder conf inactive | DNA CAG counter 8.7
O=C(O)c1ccc(S(=O)(=O)N(CCc2ccccc2)Cc2ccc(Cl)cc2)cc1	rCAG RNA binder 72.1 | rCAG binder conf 71.2 | DNA CAG counter 34.5 | DNA CAG DR inactive
CN1CCN(c2ccccc2NC(=O)c2ccc([N+](=O)[O-])o2)CC1	none (no result: MsrA inhibitor, rCAG RNA binder)
O=C(O)C1CC=CCC1C(=O)Nc1ccc(S(=O)(=O)N2CCCc3ccccc32)cc1 (stereo unspecified)	rCAG RNA binder 36 | rCAG binder conf 37 | DNA CAG counter 9.1
O=C1c2ccccc2C(=O)N1c1ncc(Cc2ccc(Cl)cc2)s1	rCAG RNA binder 42.2 (no result: DSG3 Ab inh) | rCAG binder conf inactive | DNA CAG counter inactive
Cc1oc2c(cc(NS(=O)(=O)c3ccc(C(C)C)cc3)c3ccccc32)c1C(=O)O	rCAG RNA binder 54 | rCAG binder conf 63 | DNA CAG counter 28
FC(F)(F)C1=Nc2cccc3cccc(c23)N1	NadD inh 72, rCAG RNA binder 94 | rCAG binder conf 47 | DNA CAG counter 38
CC(C(=O)O)N1C(=O)/C(=C/C=C/c2ccco2)SC1=S (stereo unspecified)	DSG3 Ab inh 69, rCAG RNA binder 83 | rCAG binder conf 79 | DNA CAG counter 41
Cc1ccc(NC(=O)c2cccc(Oc3ccc([N+](=O)[O-])cc3)c2)c(C(=O)O)c1	rCAG RNA binder 85 | rCAG binder conf 74 | DNA CAG counter 38
O=c1c2ccc(Cl)cc2nc2n1CC/C2=C\c1cccc(O)c1	none
CCOC(=O)C1=C(C)N=c2s/c(=C\c3ccc(OCC(=O)O)cc3)c(=O)n2C1c1ccccc1 (stereo unspecified)	rCAG RNA binder 75 | rCAG binder conf 77 | DNA CAG counter 35
CCOc1ccc(Cc2c(C)[nH]c3ccc(C(=O)O)cc3c2=S)cc1	rCAG RNA binder 36.4 | rCAG binder conf inactive | DNA CAG counter 7.6
CC(N)c1csc(Nc2ccc(C(=O)NCCO)cc2)n1 (stereo unspecified)	none (no result: DAGLB inh, DSG3 Ab inh)
O=C(Nc1ccccc1N1CCOCC1)c1ccccc1NS(=O)(=O)c1ccc(F)c(F)c1	rCAG RNA binder 37.7 | rCAG binder conf inactive | DNA CAG counter 7.2
